AHR act: AHR activators, primary screen, cell-based, luminescence, luciferase reporter, human. 2.5% of 320,000 active. AHR-responsive luciferase reporter cells. AID 2796, 2010. activation, % at 5 µM. Aryl hydrocarbon receptor (Homo sapiens), P35869; in the data active means activation above about 47%;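 further: 0% = vehicle wells and 100% = reference agonist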
NR0B1 inh: DAX1 (NR0B1) inhibitors, primary screen, cell-based, HEK293, Gal4-DAX1, luciferase luminescence; HEK293 Gal4-DAX1 luciferase reporter; Nuclear receptor subfamily 0 group B member 1 (Homo sapiens), P51843; inhibition, % at 6.75 µM; 0.99% of 340,000 active;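 active means inhibition above the mean over all tested compounds plus 3 SD, cut at about 4.2% in these data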;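 further: 0% = DAX1-transfected cells with DMSO and 100% = empty-vector control cells with DMSO; inhibition shows as a rise in luminescence from relieved DAX1 repression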
Target sequence (P51843 207-470 limits assumed): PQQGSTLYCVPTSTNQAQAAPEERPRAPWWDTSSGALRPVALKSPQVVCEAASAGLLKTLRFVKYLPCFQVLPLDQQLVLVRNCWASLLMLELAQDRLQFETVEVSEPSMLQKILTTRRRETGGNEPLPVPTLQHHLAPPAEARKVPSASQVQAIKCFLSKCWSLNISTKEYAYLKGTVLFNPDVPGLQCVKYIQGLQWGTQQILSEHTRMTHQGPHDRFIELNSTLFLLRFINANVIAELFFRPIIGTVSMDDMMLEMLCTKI
GAA850 FXN act: FXN promoter activators, primary screen, cell-based, luciferase luminescence, HEK293 lucGAA850; HEK293 lucGAA850 FXN promoter luciferase reporter, 24 h; percent of 10 µM SAHA response; activation, % at 6 µM; 0.56% of 360,000 active;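 active means activation above the average of all compounds screened plus 3 SD, cutoff fixed separately per campaign, cut at about 7.5% in these data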;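 further: 0% = DMSO wells and 100% = 10 µM SAHA wells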
HSF-1 act: HSF-1 activators, primary screen, NIH3T3-HGL cells, MG132 stress, luminescence, single point | NIH3T3-HGL HSF-1 luciferase reporter, 8 h; 100% = twice DMSO control signal | activation, % at 9 µM | 1.7% of 300,000 active | AID 504408, 2011;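 active means mean replicate activation of at least 50% with a set share of replicates each reaching 50%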;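 further: 0% = median of the neutral control wells and 100% = twice that signal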
HSF1 inhib: HSF1 inhibitors in luciferase reporter cells, primary screen, cell-based, NIH3T3, luminescence. activity change, negative = inhibition, % at 7.5 µM (by protocol). NIH3T3-HGL HSE-luciferase, MG132-induced, luminescence 8 h; stronger effect = lower value. 0.77% of 300,000 active. AID 2098, 2009;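 active means more than half of replicate wells show activity change below -50%, luminescence cut by over half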;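 further: luciferase reports HSF-1 transcriptional activity via heat shock element; 0% = median of DMSO wells and -100% = zero luminescence signal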
The depositor's hits bear a star; u = inconclusive; x = not tested or not shown. Rows were chosen to be rich in hits. Some 5.4% of all compounds tested hit in one or more screens of this group.

SMILES	AHR act	NR0B1 inh	GAA850 FXN act	HSF-1 act	HSF1 inhib
C=CCn1c2ccccc2c2nnc(SCC(=O)OCN3C(=O)c4ccccc4C3=O)nc21	1	0	2	-2	4
O=C(Nc1ccc2nc(-c3cccs3)[nH]c2c1)c1cccs1	-13	-2	3	21	22
CC(/C=C1\SC(=S)N(CCC(=O)Nc2ccccc2O)C1=O)=C\c1ccccc1	3	0	-2	-69	-69*
CC1CCN(c2ccc(-c3ccc(NC(=O)C(F)(F)F)cc3)nn2)CC1	50*	0	-2	-18	-8
N#C/C(=C(/O)COC(=O)c1ccc(C#N)cc1)c1nc2ccccc2s1	122*	1	4	3	-7
NC(=O)CSc1nc2ccccc2c(=O)n1CCc1ccccc1	75*	0	0	-3	-7
COc1ccc(Cn2c(-c3ccc(OC)cc3)nc3ccccc32)cc1	2	0	3	x	x
CC(C)OC(=O)c1sc2nc(-c3ccccc3)ccc2c1N	-9	2	-10	-71	-67*
CC1=C(C)CC(C(=O)NCc2cccc(Cl)c2)C(C(=O)O)C1 (centres undefined)	2	1	-2	5	-2
Cn1ncc(Cl)c1C(=O)NCc1ccc2c(c1)OCO2	49*	-1	-3	-7	5
COc1ccc(C)cc1NC(=O)CN(C)C1CCCCC1	-1	1	0	0	1
Cc1cc(C)c(-c2csc(NC(=O)C3=COCCO3)n2)c(C)c1	8	-1	-1	-6	-4
COc1ccc(-c2csc(C(O)c3ccccc3)n2)cn1 (centres undefined)	x	x	0	x	x
Cn1c(CCC(=O)OCC(=O)Nc2ccc(Oc3ccccc3)cc2)nc(=O)c2ccccc21	-1	-2	1	55*	17
CCCc1c(C(=O)N/N=C/c2cccs2)nnn1-c1nonc1N	61*	-1	-2	-12	1
Clc1ccc(COn2c(-c3ccc(Cl)cc3)nc3ccccc32)cc1	7	0	1	60*	35
CN(C)C1(CNC(=O)C2CCN(S(=O)(=O)c3ccccc3C(F)(F)F)CC2)CCCCC1	0	1	0	-7	-7
COc1ccc2c(C)cc3nncn3c2c1	10	4.2*	3	0	-3
Cc1ccc(N/C=C/C(=O)c2ccco2)c(O)c1	18	6.1*	5	-16	-1
O=C(NCCCN1CCOCC1)c1ccc(Cl)c([N+](=O)[O-])c1	-2	x	1	-2	-3
C[C@H](NC(=O)[C@H]1N2C(=O)c3ccccc3C2SC1(C)C)C(=O)NCC1CCCO1 (some centres undefined)	1	1	-2	-22	-8
CC1CCCN(C(=O)C2(NC(=O)Nc3cccc(F)c3)CCCCC2)C1 (centres undefined)	1	0	5	-89	-86*
O=C(Nc1cccc([N+](=O)[O-])c1)c1ccc2c(c1)C(=O)N(c1ccccn1)C2=O	5	0	2	11	-3
N#Cc1ccccc1OCCN1C(=O)c2ccccc2C1=O	7	2	3	10	17
Cc1nc2ccc(NC(=O)c3ccccc3)cc2c(=O)n1Cc1ccc(F)cc1	x	-2	-1	x	x
SMILES	AHR act	NR0B1 inh	GAA850 FXN act	HSF-1 act	HSF1 inhib
N/C(=N\OC(=O)c1ccco1)c1ccccc1	6	4	4	55*	20
O=S(=O)(Nc1c(O)ccc2ccccc12)c1cccc2ccccc12	39	2	-3	-92	-90*
Cc1ccc(-n2c(CNc3cccc(Cl)c3)n[nH]c2=S)cc1	6	0	2	11	9
Cc1cc(/C=C2\SC(=S)N(Cc3ccco3)C2=O)c(C)n1-c1ccccc1	12	2	-6	-72	-66*
CCOc1ccc(C(=O)Nc2cccc3cccnc23)cc1	52*	3	2	5	-4
CN(C)S(=O)(=O)c1cccc(NC(=O)COC(=O)c2cc3ccccc3oc2=O)c1	0	5.3*	6	42	20
CC1(C)Oc2ccc(C(=O)NC3CCCC3)cc2N(CC(=O)N2CCOCC2)C1=O	-1	-1	0	7	4
CN1C2CCC1/C(=C\c1ccccc1)C(=O)/C2=C\c1ccccc1	4	-1	3	35	23
CCn1c(CC(=O)Nc2ccc(F)cc2)nnc1SCC(=O)NC1CCCC1	0	4.8*	0	-4	-5
CCCC(=O)N(C1CC(C)C(C#N)(C#N)C1(C#N)C#N)N(C)C (centres undefined)	-3	-1	5	-53	u
COc1ccc(-c2oc3ccc(N4CCOCC4)cc3c2C#CCO)cc1	41	-5	-5	-8	7
CCOc1ccc(/C=N/Nc2ccccn2)cc1OC	38	2	6	28	13
CCOC(=O)N1CCC(n2c(SCC(=O)NCCC3=CCCCC3)nc3ccccc3c2=O)CC1	-4	4.4*	-4	18	8
CCn1cc(C(=O)N2CCN(c3ccccc3OC)CC2)c2cc(OC)c(OC)cc2c1=O	3	4.4*	5	-5	0
O=C(Nn1c(-c2ccccc2)nc2ccccc2c1=O)C1CCC1	47*	1	1	8	-4
Cc1ccc(C(=O)CSc2ccccn2)cc1	-3	3	7	53*	31
COc1ccc(C(=O)Nc2ccc3c(c2)OCO3)cc1S(=O)(=O)N1CCOCC1	x	0	0	x	x
CC(C)c1ccc(NC(=O)[C@H]2CSCN2C(=O)[C@@H]2CCC(=O)N2)cc1	3	1	2	3	-2
COc1ccc(NC(=O)COC(=O)c2c(NC(C)=O)sc(C)c2C)cc1	x	0	0	x	x
O=C1c2ccccc2S(=O)(=O)N1CC1CC(c2ccc(Cl)cc2)=NO1 (centres undefined)	49*	2	3	82*	66
COc1cccc(OCc2nc3ccccc3[nH]2)c1	22	2	1	44	22
c1ccc(-c2cc3nc(NCc4ccc5c(c4)OCO5)ccn3n2)cc1	x	x	3	x	x
CNS(=O)(=O)c1ccc(CNC[C@H]2O[C@@H](n3ccc(N)nc3=O)[C@H](O)[C@@H]2O)cc1	x	4.6*	2	x	x
CCn1cc(C(=O)N2CCn3c(nc4ccccc43)C2)c(=O)c2ccc(C)nc21	0	1	16*	2	-10
CCC(=O)Nc1c2c(nn1-c1cccc(Cl)c1)CSC2	2	0	0	11	0
CCOC(=O)c1ccc(N=Cc2c(O)c3ccccc3oc2=O)cc1	4	-1	2	-15	-17
CC1CCCN(C(=O)CSc2nnc(-c3ccc(O)cc3)o2)C1 (centres undefined)	-2	-1	1	-65	-57*
COC(=O)CCCCCN1C(=O)/C(=C\c2ccncc2)SC1=S	1	0	-1	-8	-1
CCCn1c(N)c(Sc2ccc(C)cc2)c(=O)n(CCC)c1=O	1	1	1	73*	56

Compound activity from PubChem BioAssay.
